Source: PubChem BioAssay (NCATS)

target: DNA dC->dU-editing enzyme APOBEC-3G (Homo sapiens) (UniProt Q9HC16); test: qHTS for inhibitors of Vif-A3G interactions: Validation (AID 588379); conditions: Vif-A3G protein interaction assay; series mostly up to 46.1 µM; activity change, negative = inhibition: at the top concentration; also: 0% is about no effect
Text: The recent discovery and characterization of host restriction factors, which provide a potent defense to invading retroviruses, has provided new targets for antiviral drug development. APOBEC3G (A3G) and APOBEC3F (A3F) are potent cytidine deaminases that block HIV-1 replication; HIV-1 expresses the Vif protein, which counteracts A3G and A3F by binding to them and inducing their proteasomal degradation.
The Vif-A3G and Vif-A3F interactions provide two potential targets for development of small molecules which can interfere with the ability of Vif to degrade A3G or A3F. […] To identify inhibitors that can interfere with Vif mediated degradation of A3G and A3F, we have developed Hela cell lines that stably express A3G or A3F tagged with eYFP at the C-terminal end (A3G-eYFP or A3F-eYFP, respectively) and Vif. In the absence of an inhibitor, Vif induces degradation of A3G-eYFP and A3F-eYFP, and the cells are not fluorescent. In the presence of an inhibitor, it is expected that Vif will be unable to degrade A3G-eYFP and/or A3F-eYFP, resulting in an increase in yellow fluorescence. In this assays Vif A3G was screened against the Molecular Library Small Molecile Repository (MLSMR).
NIH Chemical Genomics Center [NCGC]
NIH Molecular Libraries Probe Centers Network [MLPCN]
Assay Submitter (PI): Vinay Pathak, National Cancer Institute
5 uL of 700 cells/well of A3G-YFP cells are dispensed into black, clear bottom plates. The plates are incubated overnight at 37 deg C. 23 nL of compounds are added by pintool. The plates are incubated overnight at 37 deg C and then read on the TTP Acumen (Ex 488/ Em 500-530).

Sequence of DNA dC->dU-editing enzyme APOBEC-3G (Homo sapiens) (Q9HC16 whole entry, looked up): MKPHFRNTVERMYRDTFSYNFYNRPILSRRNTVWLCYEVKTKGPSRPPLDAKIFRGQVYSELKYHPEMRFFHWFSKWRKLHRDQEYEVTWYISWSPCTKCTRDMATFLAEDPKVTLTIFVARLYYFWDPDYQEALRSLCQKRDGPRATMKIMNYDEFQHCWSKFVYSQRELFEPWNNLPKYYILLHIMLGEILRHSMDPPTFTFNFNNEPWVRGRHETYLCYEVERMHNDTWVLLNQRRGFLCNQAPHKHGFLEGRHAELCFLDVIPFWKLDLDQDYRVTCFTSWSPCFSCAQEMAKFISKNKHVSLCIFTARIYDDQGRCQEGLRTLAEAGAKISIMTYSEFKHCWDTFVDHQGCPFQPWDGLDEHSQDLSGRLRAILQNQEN

Activity change, negative = inhibition, inactive:
O=C1c2ccccc2C(=O)c2c(O)c(O)cc(O)c21 -2.12%
O=C(/C=C/c1ccc(O)c(O)c1)O[C@@H]1C[C@@](O)(C(=O)O)C[C@H](O)[C@@H]1O 2.36%
CC(C)CCCC(C)C1CCC2C3CC=C4CC(O)CCC4(C)C3CCC12C (stereo not given) -4.94%
O=C(O)C1OC(O)C(O)C(O)C1O (stereo not given) -7.81%
N[C@H](Cc1ccc(O)cc1)C(=O)O -1.28%
Cc1cc2ccc(=O)oc2cc1OC[C@@H](O)C(C)(C)O -3.87%
CC/C=C\C[C@H]1C(=O)CC[C@@H]1CC(=O)O -0.913%
COc1c2ccoc2nc2c(OC)c(OCC(O)C(C)(C)O)ccc12 (stereo not given) -2.41%
O=c1[nH]c(=O)n([C@@H]2O[C@H](CO)[C@@H](O)[C@H]2O)cc1Br -1.94%
CC(C)[C@H]1CC[C@@H](C)C[C@H]1O -0.714%
N=c1ccn2c(n1)O[C@@H]1[C@H](O)[C@H](CO)O[C@@H]12 -1.73%
O=c1cc(-c2ccccc2)oc2cccc(O)c12 0.255%
O=c1ccn([C@H]2C[C@H](O)[C@@H](CO)O2)c(=O)[nH]1 -0.999%
C[C@]1(c2ccccc2)OC(C(=O)O)=CC1=O -0.246%
C/C(=C\CNc1ncnc2nc[nH]c12)CO -1.2%
Nc1ccn([C@@H]2O[C@H](CO)[C@@H](OP(=O)(O)O)[C@H]2O)c(=O)n1 3.94%
CC1(C)CCC[C@]2(C)C3CC(=O)O[C@@]3(C)CC[C@H]12 (stereo not given in full) 0.864%
CC1OC(OCC2OC(Oc3c(-c4ccc(O)c(O)c4)oc4cc(O)cc(O)c4c3=O)C(O)C(O)C2O)C(O)C(O)C1O (stereo not given) -11.2%
CC[C@@H]1OC(=O)[C@@H](C)[C@H](O[C@H]2C[C@@](C)(OC)[C@@H](O)[C@H](C)O2)C(C)[C@H](O[C@H]2O[C@@H](C)C[C@@H](N(C)C)[C@@H]2O)[C@@](C)(O)C[C@H](C)C(=O)[C@@H](C)[C@H](O)[C@@]1(C)O (stereo not given in full) -2.57%
C=C1CC[C@@H]2O[C@@]2(C)CC[C@H]2[C@H]1CC2(C)C -0.2%
CCC(C)C(=O)O[C@H]1C[C@@H](C)C=C2C=C[C@H](C)[C@H](CC[C@@H]3C[C@@H](O)CC(=O)O3)C21 (stereo not given in full) -0.654%
COc1ccc2c(c1OC)C(=O)O[C@H]2C1c2c(cc3c(c2OC)OCO3)CCN1C (stereo not given in full) -3.51%
Cc1cc(=O)oc2cc(O[C@@H]3O[C@H](C(=O)O)[C@@H](O)[C@H](O)[C@H]3O)ccc12 1.76%
CN1[C@H](CC(=O)c2ccccc2)CCC[C@H]1C[C@@H](O)c1ccccc1 -2.13%
C[C@H]1C[C@]2(O[C@@H]2C)C(=O)O[C@@H]2CCN(C)C/C=C(/COC(=O)[C@]1(C)O)C2=O -2.48%
Nc1ccn([C@H]2C[C@H](O)[C@@H](CO)O2)c(=O)n1 -2.09%
O=c1[nH]c(=O)n([C@@H]2O[C@H](CO)[C@@H](O)[C@H]2O)cc1F -21.2%
COc1c(-c2ccccc2)oc2c(ccc3occc32)c1=O -0.0047%
C=C1C[C@@]23C[C@@]1(O)CC[C@@H]2[C@]12C=C[C@@H](O)[C@](C)(C(=O)O1)[C@@H]2[C@@H]3C(=O)O -4.73%
CC(C)C1=CC2=CC[C@@H]3[C@@](C)(C(=O)O)CCC[C@]3(C)C2CC1 (stereo not given in full) -5.68%
O=c1c2ccccc2oc2cc(O)c(C3COCC(CO)C(O)C(O)C3O)c(O)c12 (stereo not given) -2.59%
C[C@@H]1O[C@@H](O[C@H]2[C@H](Oc3cc(O)c4c(c3)O[C@H](c3ccc(O)cc3)CC4=O)O[C@H](CO)[C@@H](O)[C@@H]2O)[C@H](O)[C@H](O)[C@H]1O 6.67%
COc1ccc(C2CC(=O)c3c(O)cc(OC4OC(COC5OC(C)C(O)C(O)C5O)C(O)C(O)C4O)cc3O2)cc1O (stereo not given) -7.19%
COc1ccc(-c2cc(=O)c3c(O)cc(O)cc3o2)cc1 -2.17%
C=C1CCC2C(C)(CO)C(O)CCC2(C)C1C/C=C1\C(=O)OCC1O (stereo not given) -15.5%
Cc1ccnc(N)c1 -2.78%
COC1OC2COC(c3ccccc3)OC2C(O)C1O (stereo not given) -2.82%
CC1=CC(=O)[C@@H]2C[C@H]1C2(C)C 2%
COc1cc2ccc(=O)oc2c(O)c1O -0.086%
O=C(O)C1=C[C@@H](O)[C@@H](O)[C@H](O)C1 -2.06%
